From PubChem BioAssay (EPA / NIEHS)
Results filed as inconclusive are left out. Activity calls are given as the source filed them. The calls were made as follows, unless noted: active = hit-call score of the fitted dose curve at least 0.9, where 1 is the maximum; inconclusive = response in the unintended direction; inactive = score below 0.9.

Columns and labels:
[1] = TOX21_p53_BLA_p2_viability: Viability Assessment in the Tox21 HCT-116 p53 Agonism Beta-lactamase Assay, Phase 2 (AID 2283591);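 also: actives lower the ATP signal meaning cytotoxicity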
Summary of the method: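 HCT116 p53-bla cells, 4000/well, dosed after 5 h plating (217-fold dilution of DMSO stocks) and incubated 16 h at 37C. Viability taken as cellular ATP by CellTiter-Glo luminescence after 30 min RT; signal loss marks cytotoxicity.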

[2] = target: Cellular tumor antigen p53 (Homo sapiens) (UniProt P04637); assay: TOX21_p53_BLA_p2_ratio: Tox21 HCT-116 p53 Agonism Beta-lactamase Assay, Ratio, Phase 2 (AID 2283592)
Chain of Cellular tumor antigen p53 (Homo sapiens) (P04637 whole entry, looked up): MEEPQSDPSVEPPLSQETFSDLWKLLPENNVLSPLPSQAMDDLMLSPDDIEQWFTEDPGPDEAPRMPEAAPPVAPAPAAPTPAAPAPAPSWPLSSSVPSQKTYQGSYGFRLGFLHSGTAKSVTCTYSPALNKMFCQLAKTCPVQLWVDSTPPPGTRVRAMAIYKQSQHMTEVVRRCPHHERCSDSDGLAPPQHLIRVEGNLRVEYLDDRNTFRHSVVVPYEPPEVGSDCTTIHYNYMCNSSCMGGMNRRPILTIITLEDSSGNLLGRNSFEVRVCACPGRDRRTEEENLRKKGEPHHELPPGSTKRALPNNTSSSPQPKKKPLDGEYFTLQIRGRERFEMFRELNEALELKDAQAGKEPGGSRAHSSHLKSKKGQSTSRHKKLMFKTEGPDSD
Summary of the method: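 An inducible beta-lactamase reporter in HCT116 cells signals p53 pathway activation. After 16 h chemical exposure at 37C, cells load CCF4-AM substrate for 2 h at room temperature; activity is the cleaved/uncleaved emission ratio relative to DMSO.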

[3] = TOX21_p53_BLA_p4_viability: Viability Assessment in the Tox21 HCT-116 p53 Agonism Beta-lactamase Assay, Phase 4 (AID 2283597);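 also: hits lower the luminescence signal meaning cytotoxicity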
Summary of the method: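 Compound exposure of HCT116 cells lasts 16 h at 37C, 5% CO2, with DMSO stocks diluted 217-fold. Cellular ATP is then quantified by CellTiter-Glo luminescence after 30 min at room temperature.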

[4] = target: Cellular tumor antigen p53 (Homo sapiens) (UniProt P04637); assay: TOX21_p53_BLA_p5_ratio: Tox21 HCT-116 p53 Agonism Beta-lactamase Assay, Ratio, Phase 5 (AID 2283599)
Summary of the method: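 HCT-116 p53-bla cells (4000/well) plated 5 h, dosed with compound (217-fold DMSO dilution) for 16 h at 37 C; CCF4-AM substrate 2 h at room temperature. Activity is the 460/530 nm emission ratio (405 nm excitation), fitted in gain-of-signal direction versus DMSO.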

[5] = target: Cellular tumor antigen p53 (Homo sapiens) (UniProt P04637); assay: TOX21_p53_BLA_p4_ratio: Tox21 HCT-116 p53 Agonism Beta-lactamase Assay, Ratio, Phase 4 (AID 2283601)
Summary of the method: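 HCT-116 p53 beta-lactamase reporter cells (4000/well) preincubated 5 h, then compound (217-fold dilution of DMSO stock) for 16 h at 37C. CCF4-AM substrate added 2 h at room temperature; 460/530 nm emission ratio fitted upward versus DMSO.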

[6] = TOX21_p53_BLA_p5_viability: Viability Assessment in the Tox21 HCT-116 p53 Agonism Beta-lactamase Assay, Phase 5 (AID 2283600)
Summary of the method: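 Counter-readout for cytotoxicity: ATP-dependent luminescence from CellTiter-Glo, read in the beta-lactamase wells after 30 min at RT, following a 16 h compound exposure at 37C.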

[7] = CCTE_Harrill_HTTr_Viability_MCF7: CCTE's 6-hour Cell Viability Assessment for the High-Throughput Transcriptomics (HTTr) Platform, in MCF-7 cells cultured in DMEM + 10% fetal bovine serum, Harrill Lab (AID 2284010; active = hit-call score of the fitted dose curve at least 0.9, where 1 is the maximum; inactive = score below 0.9)
Summary of the method: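 Viability measured through PI dye exclusion by high-content imaging at 6 h post-dosing.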

[8] = CCTE_Harrill_HTTr_CellCount_MCF7: CCTE's Cell Proliferation Assessment for the High-Throughput Transcriptomics (HTTr) Platform, Harrill Lab (AID 2284012);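 also: count of Hoechst-stained nuclei per well by high-content imaging in MCF-7 cells; cells exposed to compound for six hours; intended direction is loss of nuclei count meaning fewer cells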
Summary of the method: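 Nuclei counting (Hoechst, high content imaging) in MCF-7 after a 6 h treatment at eight concentrations. Activity fitted bidirectionally, DMSO as negative control.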

Measured: AC50

O=C(O)c1cccc(O)c1
inactive: [1] | [2] | [3] | [4] | [5]

C[C@@H]1O[C@@H](O[C@@H]2[C@@H](O)[C@H](OCCc3ccc(O)c(O)c3)O[C@H](CO[C@@H]3O[C@H](CO)[C@@H](O)[C@H](O)[C@H]3O)[C@H]2OC(=O)/C=C/c2ccc(O)c(O)c2)[C@H](O)[C@H](O)[C@H]1O
inactive: [1] | [2] | [3] | [6]

CC(O)CN(C)C (stereo not given)
inactive: [1] | [2] | [3] | [4] | [5]

Nc1ccccn1
not listed: [7] | [8]
inactive: all other assays above

CCC(C)=NO[Si](C)(ON=C(C)CC)ON=C(C)CC
not listed: [7] | [8]
inactive: all other assays above

CC(=O)N/N=C/c1ccc([N+](=O)[O-])o1
active: [2] 42.3 µM | [3] 40.9 µM | [4] 34.9 µM | [5] 41.3 µM
inactive: [1] | [6]

CCCCCOC(=O)Nc1nc(=O)n([C@@H]2O[C@H](C)[C@@H](O)[C@H]2O)cc1F
not listed: [7] | [8]
inactive: all other assays above

O=S(=O)(O)CCS
not listed: [7] | [8]
inactive: all other assays above

Cc1ccc(N=Nc2c(O)c(C(=O)O)cc3ccccc23)c(S(=O)(=O)O)c1
inactive: [1] | [2] | [3] | [4] | [5]

Nc1ncnc(Nc2ccc(Cl)cc2)n1
not listed: [7] | [8]
inactive: all other assays above

COc1nc(N)nc2nc[nH]c12
inactive: [1] | [2] | [3] | [6]

CCCC(C)CC (stereo not given)
inactive: [1] | [2] | [3] | [6]

CC1=C2[C@@H]([C@H](C)CC[C@H]2/C=C(\C)C(=O)O)[C@H](O)C1
inactive: [1] | [2] | [3] | [4] | [5]

CC[C@H]1NC(=O)[C@@H](NC(=O)c2ncccc2O)[C@@H](C)OC(=O)[C@H](c2ccccc2)NC(=O)[C@@H]2CC(=O)CCN2C(=O)[C@H](Cc2ccccc2)N(C)C(=O)[C@@H]2CCCN2C1=O
inactive: [1] | [2] | [3] | [4] | [6]

O=C1NC(=O)[C@@]2(CCOc3ccc(F)cc32)N1
not listed: [7] | [8]
inactive: all other assays above

CCCC(C)C(=O)O (stereo not given)
inactive: [1] | [2] | [3] | [4] | [6]

CC(=O)OC[C@H]1O[C@@H](n2ncc(=O)[nH]c2=O)[C@H](OC(C)=O)[C@@H]1OC(C)=O
inactive: [1] | [3] | [6]
active: [2] 2.04 µM | [4] 2.02 µM | [5] 2.61 µM

Nc1ccc(S(=O)(=O)NCc2ccccc2)cc1
inactive: [1] | [2] | [3] | [6]

CCNc1nc(NC(C)CC)nc(OC)n1 (stereo not given)
active: [6] 0.00012 µM
inactive: [1] | [2] | [4] | [5]

CC1(C)S[C@@H]2[C@H](N=CN3CCCCCC3)C(=O)N2[C@H]1C(=O)O
inactive: [1] | [2] | [3] | [6] | [5]

OCCCC1CCCCC1
not listed: [3] | [5]
inactive: all other assays above

C=CCCCCCCC=C
inactive: [1] | [2] | [3] | [6] | [5]

H-RKDVY-OH
inactive: [1] | [2] | [4] | [6] | [5]

C/C=C/c1ccc(OCC)c(O)c1
inactive: [1] | [2] | [4] | [6] | [5]

CCC(C)(C)C
inactive: [1] | [2] | [3] | [5]

N[C@H](C(=O)O)c1ccc(O)cc1
inactive: [1] | [2] | [4] | [6] | [5]

CCOc1cc(OCC)c(C(=O)CCC(=O)O)cc1OCC
inactive: [1] | [2] | [3] | [6] | [5]

O=c1[nH]cnc2nc[nH]c12
inactive: [1] | [2] | [4] | [5]

OC[C@@H](O)C(O)[C@@H](O)CO (stereo not given in full)
inactive: [1] | [2] | [4] | [6]

C=CCOc1cc(Cl)ccc1C(=O)NCCN(CC)CC
inactive: [1] | [2] | [4] | [5]

CN(C)CCc1c[nH]c2ccc(C[C@H]3COC(=O)N3)cc12
inactive: [1] | [2] | [4] | [6] | [5]

CCCCCCCCCC(=O)N(C)C
inactive: [1] | [2] | [4] | [6]

N#CCc1ccccc1[N+](=O)[O-]
inactive: [1] | [2] | [4] | [6] | [5]
